Here are results for 60 compounds from PubChem BioAssay AID602393 (Broad Institute, 2012).

Hit rate of the full screen: of about 350,000 compounds, about 7,000 (2%) were called active. The entries come from a sample that favours actives as a whole. Unmarked numbers belong to inactive results. No stated cut-off is given here; in the data, active means activation above about 40%; inconclusive means no clear call, values can overlap the other calls; inactive means below that.

The experiment can be described thus: raisers of Bmi1 knock-in reporter signal – mouse ES cells, Bmi1 luciferase knock-in, single point, esBAF inhibitor project, primary screen (AID 602393).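 Further: 0% = median of the plate's neutral control wells and 100% = double that signal; a rise in the Bmi1 reporter signal indicates esBAF inhibition.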 To be noted: 24 h, at 12.5 µM, active compounds read high, 100% = twice the neutral-well signal.
On to `CC(C)(C)C1CCC(=NNC(=O)c2cc(-c3ccccc3)n[nH]2)CC1` (stereo not given), for which the reporter increase is -0.812%.
The value for `O=C(c1ccccc1)N1C[C@@H]2[C@H](c3ccccc31)[C@@H](CO)N2Cc1cc(F)ccc1F` was -1.5%; that for `Fc1ccc2nc(N3CCCCC3)sc2c1` was 45.1% (active).
The value for `COCCN(C[C@H]1[C@@H](c2ccccc2)[C@H](CO)N1C(=O)C1CCC1)C(C)=O` was -2.98%.
The same measure for `Cc1ccc(S(=O)(=O)N2CCN(C(=O)COC(=O)c3c(C)noc3C)CC2)c(C)c1`: 0.794%; for `Cc1ccc(Nc2ncnc3c2cnn3C)c(C)c1`: -6%.
On to `O=C(C[C@@H]1CC[C@@H]2[C@H](COC[C@H](O)CN2C(=O)Cc2ccccc2)O1)NC1CCC1`, for which the reporter increase is -8.39%.
With `COCCNC(=O)C[C@H]1CC[C@H](NS(=O)(=O)c2ccc(C)cc2)[C@@H](CO)O1`, the reporter increase is -2.1%.
The value for `CCCCSc1nc2ccccc2[nH]1` was 56.3% (active).
As for `Cc1ccc(S(=O)(=O)Nc2ccc3c(c2)C(=O)N([C@@H](C)CO)C[C@@H](C)[C@H](CN(C)Cc2ccncc2)O3)cc1`, the reporter increase was 2.63%.
As for `O=C(Cc1ccccn1)N[C@H]1CC[C@H](CCNS(=O)(=O)c2cccc(F)c2)O[C@@H]1CO`, the reporter increase was 0.895%.
The value for `COc1ccccc1S(=O)(=O)Nc1ccc2c(c1)C(=O)N(C)C[C@H](OC)[C@H](C)CN[C@H](C)CO2` was -6.13%; that for `CN1/C(=C\C(=O)c2cccnc2Cl)C(C)(C)c2ccccc21` was 48.4% (active).
As to `CCNC(=O)[C@@H]1[C@@H](CO)[C@@H]2Cn3c(ccc(C4=CCCC4)c3=O)[C@H]1N2Cc1ccccc1`, the reporter increase is -1.26%.
Turning to `CCOc1cc2ccccc2cc1C(=O)Nc1ccccn1`, the reporter increase was 18.4%.
Regarding `COc1ccccc1N1CCN(C(=O)CSc2nnc(-c3ccoc3C)o2)CC1`, the reporter increase is -3.09%.
The value for `Clc1cccc(Cl)c1Cn1nnc(-c2cccs2)n1` was 69.1% (active).
The value for `O=C(C[C@H]1C=C[C@H](NS(=O)(=O)c2ccc(F)cc2)[C@H](CO)O1)NCc1ccncn1` was 0.952%; that for `C[C@H](NC(=O)C[C@H]1C=C[C@@H](NC(=O)C2CCOCC2)[C@@H](CO)O1)c1ccccc1` was 1.15%; that for `Clc1ccccc1-c1cc(COc2ccc3ccccc3c2)no1` was 9.3%.
The same measure for `C[C@H]1CN([C@@H](C)CO)C(=O)c2cc(C#CC(C)(C)O)cnc2O[C@H]1CN(C)C(=O)CC1CC1`: 2.32%.
With `Cc1ccc(S(=O)(=O)N2C[C@H](O)COC[C@@H]3O[C@H](CC(=O)N[C@H]4CCN(Cc5ccccc5)C4)CC[C@H]32)cc1`, the reporter increase was -2.58%.
The value for `CC1CCN(Cc2nc3c(c(=O)n(C)c(=O)n3C)n2CCc2ccccc2)CC1` was -5.75%; that for `Cc1cc(C(=O)Nc2nnc(C3CC3)s2)c(C)s1` was 62.3% (active); that for `CS(=O)(=O)Nc1cccc(C2=NN(S(=O)(=O)c3ccccc3)C(c3cccs3)C2)c1` (stereo not given) was -7.36%.
The same measure for `C[C@H]1CN([C@@H](C)CO)C(=O)Cc2cc(NC(=O)Nc3ccc(F)cc3)ccc2O[C@H]1CN(C)S(=O)(=O)c1ccc(F)cc1`: 1.01%; for `O=C(Cc1ccccc1)Nc1ccc(C(=O)Nc2ccccc2C(=O)O)cc1`: -1.37%.
Regarding `COc1ccc(NC(=O)Nc2ccc3nsnc3c2)cc1`, the reporter increase was 100% (active).
The same measure for `CCc1ccc(NC(=O)Cn2ncn3c(cc4ccccc43)c2=O)cc1`: -6.55%; for `Cc1ccccc1CSc1nnc(-c2cccnc2)n1N`: 17.5%.
The value for `CN1C(=O)c2cc(NC(=O)c3ccccc3)ccc2OC[C@@H]2O[C@@H](CC(=O)NC3CCCC3)CC[C@H]21` was -4.47%; that for `O=C(COC(=O)C1CCCO1)Nc1nc(-c2ccc(F)cc2)cs1` (stereo not given) was 49.2% (active); that for `CCOc1ccc(C(=O)Nc2ccc(CN3CCOCC3)cc2)cc1Cl` was 9.32%.
The value for `COc1ccc(Cc2nnc(NC(=O)c3ccc(OC)cc3OC)s2)cc1` was 60.8% (active).
Take `O=C(c1cc(-c2cccs2)on1)N1CCCCC1`: the reporter increase is -2.46%.
The same measure for `Oc1cccc(CCc2ccccn2)c1`: 45.8% (active).
For `C[C@H](NC(=O)C[C@@H]1C=C[C@H](NC(=O)CN2CCOCC2)[C@H](CO)O1)c1ccccc1`, the reporter increase is -6.32%.
Take `C[C@@H]1CN([C@@H](C)CO)C(=O)c2cc(NC(=O)c3ccncc3)ccc2O[C@@H]1CN(C)S(C)(=O)=O`: the reporter increase was 0.579%.
As for `CCS(=O)(=O)n1nc(-c2ccc(OC)cc2)nc1SC`, the reporter increase was 55.7% (active).
Turning to `COc1cc(C=O)c(Br)cc1OCC(=O)NCc1ccccc1`, the reporter increase was 0.717%.
With `C[C@H](CO)N1C[C@H](C)[C@H](CN(C)C(=O)C2CCOCC2)Oc2ncc(-c3ccccc3F)cc2C1=O`, the reporter increase is -0.932%.
The same measure for `CC(OC(=O)CN1C(=O)c2ccccc2C1=O)C(=O)c1ccccc1` (stereo not given): -0.946%.
The same measure for `COc1ccc(-c2nnc(SCC(=O)c3cccs3)o2)c(OC)c1`: 78.8% (active).
`Fc1ccccc1-c1cc2cc3c(cc2cn1)OCO3`: the reporter increase was 16.5%.
Consider `O=C(C[C@H]1C[C@@H]2c3cc(NC(=O)C4CCC4)ccc3O[C@@H]2[C@@H](CO)O1)NCCN1CCCCC1`, for which the reporter increase was -1.5%.
On to `C[C@H](CO)N1C[C@H](C)[C@H](CN(C)C(=O)Nc2ccc(C(F)(F)F)cc2)Oc2ccc(NC(=O)C3CC3)cc2C1=O`, for which the reporter increase was -3.98%.
The value for `COc1cccc(C(=O)NCCSc2ccc(Br)cc2)c1` was -4.36%.
The same measure for `CN1c2ccc(-c3cccc(F)c3)cc2[C@H]2[C@H](CCN2C(=O)C2CCCC2)[C@@H]1CO`: 2.05%; for `Cc1ccc(S(=O)(=O)/N=C(/Nc2ccc3[nH]c(=O)[nH]c3c2)c2ccccc2)cc1`: 3.61%.
Consider `C[C@H](CO)N1C[C@H](C)[C@H](CN(C)Cc2ccncc2)Oc2ccc(NC(=O)C3CCCCC3)cc2CC1=O`, for which the reporter increase is 4.88%.
For the compound `COc1ccc2nc(NC(=O)c3ccc(Br)s3)sc2c1`, the reporter increase is 71.6% (active).
The same measure for `Clc1cccc(Cc2c(-c3cccc(Cl)c3)nc3ccc(Cl)cn23)c1`: 35.2%; for `COc1ccc(/C=N/Nc2ccccc2C(=O)O)cc1`: -28.7%; for `COCC#Cc1cnc2c(c1)C(=O)N([C@@H](C)CO)C[C@@H](C)[C@H](CN(C)C(=O)Nc1ccccc1OC)O2`: -2.03%.
The value for `O=C(Nc1ccc(Cl)cc1)N1C[C@@H]2[C@H](c3ccccc31)[C@@H](CO)N2C(=O)c1cccnc1` was 13.8%.
The same measure for `Cc1ccc2nc(N3C(=O)C(O)=C(C(=O)c4ccco4)C3c3cccc(O)c3)sc2c1` (stereo not given): 43.5% (active); for `COCC(=O)Nc1ccc2c(c1)OC[C@H](C)N(Cc1ccccc1OC)C[C@@H](C)[C@@H](OC)CN(C)C2=O`: 0.256%; for `C[C@H](CO)N1C[C@H](C)[C@H](CN(C)C(=O)Nc2ccc3c(c2)OCO3)Oc2ccc(NS(=O)(=O)c3ccc(Cl)cc3)cc2CC1=O`: 4.87%.
Regarding `COc1ccccc1-c1cnc2c(c1)C(=O)N([C@H](C)CO)C[C@H](C)[C@H](CN(C)Cc1cccnc1)O2`, the reporter increase is -8.49%.
The same measure for `CCCNC(=O)N1C[C@@H](C)[C@@H](OC)CN(C)C(=O)c2ccc(NC(=O)CCC)cc2OC[C@H]1C`: -1.55%.
